Here are results for 40 molecules from PubChem BioAssay (NCI).

About 83,000 compounds went through this panel and 20% of them were active in at least one assay; those are over-represented in the sample as a whole.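 How to read the values: 0–100, growth inhibition (40 = 60% inhibited); 0, no net growth; -100 to 0, cell death (-40 = 40% of starting cells died; -100 = all dead).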 Unmarked numbers belong to inactive results. The source made the active and inactive calls. The calls were made as follows: active = growth percent below 10; inactive = the rest.

The test system of the first experiment is SK-MEL-2 melanoma. Description: NCI-60 one-dose screen, 48 h (100 = growth as untreated, 0 = no growth, -100 = all killed). The following applies: 10 µM unless noted.
With `CC(C)CNc1nc(N=[N+]=[N-])nc(NCC(C)C)n1`, the growth was 71.9% [100 µM].

As to `CCCCCCCSc1ncnc2[nH]ncc12`, the growth was 72.7%.

`COC(=O)[C@H](Cc1cn(C)cn1)NC(=O)[C@H](Cc1ccccc1)NC(=O)Nc1cc(C(F)(F)F)cc(C(F)(F)F)c1`: the growth is -94.9% [100 µM] (active).

Take `CC[N+](CCCCCCCCCC[N+](CC)(c1ccccn1)c1ccccn1)(c1ccccn1)c1ccccn1`: the growth was -58.6% (active).

Take `CCCCCCC(CC#N)(CCC)CCCC` (stereo not given): the growth was 123%.

On to `O=C1NC(=O)/C(=C\c2ccco2)S1`, for which the growth is 105%.

On to `COc1ccc([N+](=O)[O-])c(S(=O)(=O)c2ccc(Cl)cc2)n1`, for which the growth was 92.9%.

`COc1ccc(NC(=O)c2ccccc2-c2ccccc2)c(C(N)=O)c1`: the growth is 26.4%.

Take `CCCCCc1c(C)[nH]c(/C=C2\N=C(c3ccc[nH]3)C=C2Oc2ccccc2)c1C`: the growth was -63.3% [100 µM] (active).

On to `COc1ccc(NC(=O)[C@@H]2C[C@H]2c2ccccc2)c(C(N)=O)c1`, for which the growth was 89.9%.

With `COC(=O)[C@H](Cc1cnc[nH]1)NC(=O)[C@@H](NC(=O)Nc1cc(C(F)(F)F)cc(C(F)(F)F)c1)C(C)C`, the growth was -93% [100 µM] (active).

Take `O=C1C(=O)/C(=C/c2ccccc2)CCCCCC/C1=C/c1ccccc1`: the growth is 105%.

Regarding `O=C(Nc1ccc(Cl)cc1)Nc1nc2ccc(OC(F)(F)F)cc2o1`, the growth is 131%.

As to `CCCCCCCCCCCCCCCCNC(=O)Nc1ccc2ccccc2c1`, the growth is 118%.

On to `FCc1ncc(-c2ccc(C(F)(F)F)cc2)c(NC2CCCCCC2)n1`, for which the growth is -40.8% [100 µM] (active).

On to `O=Cc1ncc(-c2ccc(C(F)(F)F)cc2)c(NC2CCCCCC2)n1`, for which the growth was -79.8% [100 µM] (active).

As for `COC(=O)[C@H](Cc1cn(C)cn1)NC(=O)[C@@H](NC(=O)Nc1cc(C(F)(F)F)cc(C(F)(F)F)c1)C(C)C`, the growth was -88.7% [100 µM] (active).

With `CSc1nc(-c2ccc(O)cc2O)c2c(=O)[nH]c(Nc3ccc(S(=O)(=O)Nc4nc(C)cc(C)n4)cc3)nc2n1`, the growth was 81.2%.

As for `CC(C)OP(=O)(OC(C)C)c1ncc(-c2ccc(C(F)(F)F)cc2)c(NC2CCCCCC2)n1`, the growth was -85.1% [33.3 µM] (active).

Take `NS(=O)(=O)c1ccc(-n2nc(-c3ccc(Br)cc3)ccc2=O)cc1`: the growth was 66.6% [100 µM].

Turning to `CC1CC=CCC1C1OCC(C)(C)CO1` (stereo not given), the growth was 124%.

With `CCCCCc1c(C)[nH]c(/C=C2\N=C(c3ccc[nH]3)C=C2Oc2ccc(Cl)cc2)c1C`, the growth was -73.1% [100 µM] (active).

On to `[N-]=[N+]=NCc1ncc(-c2ccc(C(F)(F)F)cc2)c(NC2CCCCCC2)n1`, for which the growth is 78.2% [50 µM].

Consider `COc1ccc(-c2nnc3c4[nH]cnc4ncn23)c(OC)c1`, for which the growth is 29.9%.

As to `C1CCC(C(CC2CCCCN2)C2CCCCC2)CC1` (stereo not given), the growth was 64.2%.

With `CCCCCCCC[Si](OCC)(OCC)OCC`, the growth was 102%.

For the molecule `CCOc1cc(CCNS(=O)(=O)c2ccc(C)cc2)c(C(C)=O)cc1OCC`, the growth is 86.1% [100 µM].

Consider `CC(=O)c1ccc(NS(=O)(=O)c2ccc([N+](=O)[O-])cc2)cc1`, for which the growth is 95.1%.

As for `COC(=O)[C@H](CCCCNC(=O)OCc1ccccc1)NC(=O)[C@@H](NC(=O)Nc1cc(C(F)(F)F)cc(C(F)(F)F)c1)C(C)C`, the growth is -77.3% [100 µM] (active).

Take `CCOC(=O)C(C(=O)OCC)C1CCCCC1`: the growth was 110%.

Regarding `CNc1nc(NC2CCCC2)nc(Sc2ccc(OC)cc2)n1`, the growth was 9.28% [100 µM] (active).

Consider `O=c1sc2ncnc3ncn1c32`, for which the growth was 81.9%.

For `Cc1nn2c(/C=C3/C(=O)Nc4cc(Cl)ccc43)c(-c3ccccc3)nc2s1`, the growth is 0.603% (active).

Regarding `Nc1nc2c(nnn2Cc2ccc(Cl)c(Cl)c2)c(=O)[nH]1`, the growth is 90.1%.

For the next experiment, the system named is EKVX NSCLC. Described as above. The following applies: 10 µM unless noted.
As for `Cc1sc2nc3c4ccccc4c(NCCCN(C)C)nn3c(=O)c2c1C`, the growth is 75.9%.

As for `COc1cc(-c2n[nH]nc2-c2ccccn2)cc(OC)c1OC`, the growth was 94.6%.

Turning to `COc1ccc(N2CCN(CC(=O)N3CCN(c4nnc(-c5ccccc5)c(-c5ccccc5)n4)CC3)CC2)cc1`, the growth was 35.3%.

`N[C@H](CS)C(=O)O`: the growth is 97.7%.

For `CCOC(=O)c1sc(NC(=O)COc2cccc(/C=C3\Cc4ccc(Cl)cc4C3=O)c2)nc1C`, the growth is 107%.

For `O=C(/C=C/c1c(-c2ccccc2)[nH]c2ccccc12)S(=O)(=O)c1ccccc1`, the growth is 64.3%.

The test system of another experiment is SN12C renal. The experiment is described as above. The settings on record: 10 µM unless noted.
Consider `CC(C)CNc1nc(N=[N+]=[N-])nc(NCC(C)C)n1`, for which the growth was 70.8% [100 µM].

In the case of `CCCCCCCSc1ncnc2[nH]ncc12`, the growth is 86.1%.

In the case of `COC(=O)[C@H](Cc1cn(C)cn1)NC(=O)[C@H](Cc1ccccc1)NC(=O)Nc1cc(C(F)(F)F)cc(C(F)(F)F)c1`, the growth was -96.1% [100 µM] (active).

For the molecule `CC[N+](CCCCCCCCCC[N+](CC)(c1ccccn1)c1ccccn1)(c1ccccn1)c1ccccn1`, the growth is 5.03% (active).

`CCCCCCC(CC#N)(CCC)CCCC` (stereo not given): the growth is 97.8%.

In the case of `O=C1NC(=O)/C(=C\c2ccco2)S1`, the growth was 95.8%.

As to `Cc1sc2nc3c4ccccc4c(NCCCN(C)C)nn3c(=O)c2c1C`, the growth is 53.4%.

For the molecule `COc1ccc([N+](=O)[O-])c(S(=O)(=O)c2ccc(Cl)cc2)n1`, the growth was 74.5%.

On to `COc1ccc(NC(=O)c2ccccc2-c2ccccc2)c(C(N)=O)c1`, for which the growth is 61.3%.

For the molecule `CCCCCc1c(C)[nH]c(/C=C2\N=C(c3ccc[nH]3)C=C2Oc2ccccc2)c1C`, the growth was -63.4% [100 µM] (active).

Regarding `COc1ccc(NC(=O)[C@@H]2C[C@H]2c2ccccc2)c(C(N)=O)c1`, the growth was 96%.

In the case of `COc1cc(-c2n[nH]nc2-c2ccccn2)cc(OC)c1OC`, the growth was 89.7%.

As for `COC(=O)[C@H](Cc1cnc[nH]1)NC(=O)[C@@H](NC(=O)Nc1cc(C(F)(F)F)cc(C(F)(F)F)c1)C(C)C`, the growth is -96.3% [100 µM] (active).

Consider `O=C1C(=O)/C(=C/c2ccccc2)CCCCCC/C1=C/c1ccccc1`, for which the growth was 79.8%.

As to `O=C(Nc1ccc(Cl)cc1)Nc1nc2ccc(OC(F)(F)F)cc2o1`, the growth was 92.5%.

On to `COc1ccc(N2CCN(CC(=O)N3CCN(c4nnc(-c5ccccc5)c(-c5ccccc5)n4)CC3)CC2)cc1`, for which the growth is 46.8%.

In the case of `CCCCCCCCCCCCCCCCNC(=O)Nc1ccc2ccccc2c1`, the growth was 89.7%.

With `FCc1ncc(-c2ccc(C(F)(F)F)cc2)c(NC2CCCCCC2)n1`, the growth was -30.3% [100 µM] (active).

`O=Cc1ncc(-c2ccc(C(F)(F)F)cc2)c(NC2CCCCCC2)n1`: the growth was -87.4% [100 µM] (active).

As for `COC(=O)[C@H](Cc1cn(C)cn1)NC(=O)[C@@H](NC(=O)Nc1cc(C(F)(F)F)cc(C(F)(F)F)c1)C(C)C`, the growth is -85.8% [100 µM] (active).

Take `CSc1nc(-c2ccc(O)cc2O)c2c(=O)[nH]c(Nc3ccc(S(=O)(=O)Nc4nc(C)cc(C)n4)cc3)nc2n1`: the growth was 107%.

In the case of `CC(C)OP(=O)(OC(C)C)c1ncc(-c2ccc(C(F)(F)F)cc2)c(NC2CCCCCC2)n1`, the growth was -72.9% [33.3 µM] (active).

As to `NS(=O)(=O)c1ccc(-n2nc(-c3ccc(Br)cc3)ccc2=O)cc1`, the growth was 70.9% [100 µM].

In the case of `CC1CC=CCC1C1OCC(C)(C)CO1` (stereo not given), the growth is 103%.

`N[C@H](CS)C(=O)O`: the growth is 107%.

`CCCCCc1c(C)[nH]c(/C=C2\N=C(c3ccc[nH]3)C=C2Oc2ccc(Cl)cc2)c1C`: the growth is -7.03% [100 µM] (active).

Consider `[N-]=[N+]=NCc1ncc(-c2ccc(C(F)(F)F)cc2)c(NC2CCCCCC2)n1`, for which the growth is 85.2% [50 µM].

On to `COc1ccc(-c2nnc3c4[nH]cnc4ncn23)c(OC)c1`, for which the growth was 55.3%.

As to `C1CCC(C(CC2CCCCN2)C2CCCCC2)CC1` (stereo not given), the growth is 20.8%.

Consider `CCOC(=O)c1sc(NC(=O)COc2cccc(/C=C3\Cc4ccc(Cl)cc4C3=O)c2)nc1C`, for which the growth was 105%.

`CCCCCCCC[Si](OCC)(OCC)OCC`: the growth is 106%.

With `CCOc1cc(CCNS(=O)(=O)c2ccc(C)cc2)c(C(C)=O)cc1OCC`, the growth was 80.5% [100 µM].

In the case of `CC(=O)c1ccc(NS(=O)(=O)c2ccc([N+](=O)[O-])cc2)cc1`, the growth was 99.5%.

On to `COC(=O)[C@H](CCCCNC(=O)OCc1ccccc1)NC(=O)[C@@H](NC(=O)Nc1cc(C(F)(F)F)cc(C(F)(F)F)c1)C(C)C`, for which the growth is -88.3% [100 µM] (active).

`O=C(/C=C/c1c(-c2ccccc2)[nH]c2ccccc12)S(=O)(=O)c1ccccc1`: the growth is 73.6%.

Consider `CCOC(=O)C(C(=O)OCC)C1CCCCC1`, for which the growth was 106%.

Regarding `CNc1nc(NC2CCCC2)nc(Sc2ccc(OC)cc2)n1`, the growth was 28.5% [100 µM].

For `O=c1sc2ncnc3ncn1c32`, the growth is 85%.

Regarding `Cc1nn2c(/C=C3/C(=O)Nc4cc(Cl)ccc43)c(-c3ccccc3)nc2s1`, the growth was -1.6% (active).

Turning to `Nc1nc2c(nnn2Cc2ccc(Cl)c(Cl)c2)c(=O)[nH]1`, the growth is 89.9%.
